Assay [1] can be described thus: APR_HepG2_CellCycleArrest_24hr: Apredica 24-hour HepG2 Assay for Cell Cycle Arrest (AID 2282905).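 Also: cell cycle arrest scored as ratio of 2N to 4N nuclear DNA content.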 The conditions noted are these: imaging, actives raise or lower the signal. The gist of the method: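 HepG2 cells were exposed to compounds at 0.39–200 uM (ten concentrations, duplicate) in 0.5% v/v DMSO for 24 hr. After formaldehyde fixation and Triton permeabilization, Hoechst 33342-stained nuclei were imaged at 20x; DNA content was quantified, with bidirectional fitting against DMSO.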

Assay [2] in a line: APR_HepG2_StressKinase_1hr: Apredica 1-hour HepG2 Assay for Stress Kinase (AID 2282906). The note with it: HepG2 stress kinase (phospho-c-Jun) imaging, actives raise or lower the signal. The gist of the method:
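HepG2 cells dosed 0.39-200 uM (0.5% DMSO) for 1 h, then formaldehyde-fixed. Stress kinase read by phospho-c-Jun immunofluorescence using high-content imaging; bidirectional fit vs DMSO.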

The nature of assay [3]: APR_HepG2_NuclearSize_24hr: Apredica 24-hour HepG2 Assay for Nuclear Size (AID 2282907). The conditions noted are these: high-content imaging, actives raise or lower the signal. The gist of the method: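 HepG2 human liver cells were exposed for 24 hr to compounds at 0.39–200 uM (ten concentrations, duplicate) in 0.5% v/v DMSO. They were then formaldehyde-fixed, Triton-permeabilized and Hoechst 33342-stained, and nuclear diameter was imaged at 20x. Bidirectional fits were made against DMSO.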

Assay [4] can be described thus: APR_HepG2_CellLoss_24hr: Apredica 24-hour HepG2 Assay for Cell Loss (AID 2282908).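 As to AC50: fit in both directions so a hit may be cell loss or gain.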 The note with it: high-content imaging. The essentials: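 Compounds were tested at 0.39–200 uM in duplicate with 0.5% v/v DMSO final. Cells were then fixed in 3.7% formaldehyde, Hoechst 33342 nuclei were imaged at 20x by HCS, and cell number was fitted bidirectionally against DMSO.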

The nature of assay [5]: APR_HepG2_MicrotubuleCSK_24hr: Apredica 24-hour HepG2 Assay for Microtubule CSK Stabilty (AID 2282909). The conditions noted are these: HepG2 microtubule cytoskeleton imaging, actives raise or lower the signal. The gist of the method: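 HepG2 cells exposed 24 h to compounds at 0.39–200 uM (duplicate, 0.5% v/v DMSO final), then fixed, permeabilized and immunostained for alpha-tubulin with Hoechst 33342. Cytoskeleton imaged at 20x; bidirectional fit versus DMSO baseline.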

Assay [6] is described as follows: APR_HepG2_MitoticArrest_24hr: Apredica 24-hour HepG2 Assay for Mitotic Arrest (AID 2282910). The conditions noted are these: high-content imaging, actives raise or lower the signal. The essentials:
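HepG2 human liver cells were exposed to compounds at 0.39–200 uM (10 concentrations, duplicate) in 0.5% v/v DMSO for 24 hr, then fixed and immunostained for phospho-histone H3 with Hoechst 33342. Mitotic arrest came from HCS fluorescent imaging, fitted bidirectionally against DMSO.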

The nature of assay [7]: APR_HepG2_MitoMembPot_24hr: Apredica 24-hour HepG2 Assay for Mitochondrial Membrane Potential (AID 2282911). The conditions noted are these: imaging, actives raise or lower the signal. The essentials:
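HepG2 human liver cells were exposed 24 hr to compounds at 0.39–200 uM (final DMSO 0.5% v/v) in duplicate. MitoTracker Red CMXRos (250 nM, 30 min) was loaded before formaldehyde fixation; fluorescence was imaged by ArrayScan HCS and fitted bidirectionally versus DMSO.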

The nature of assay [8]: APR_HepG2_MitoMass_24hr: Apredica 24-hour HepG2 Assay for Mitochondrial Mass (AID 2282912). The conditions noted are these: high-content imaging, actives raise or lower the signal. The essentials:
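Human HepG2 liver cells were exposed for 24 hr to compounds at 0.39–200 uM (duplicates, 0.5% v/v DMSO final). They were stained live with 250 nM MitoTracker Red CMXRos for 30 min, fixed in 3.7% formaldehyde, and imaged by HCS fluorescence; signals were fitted bidirectionally against DMSO.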

A short description of assay [9]: APR_HepG2_p53Act_24hr: Apredica 24-hour HepG2 Assay for p53 Activation (AID 2282913).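 Also: p53 protein immunofluorescence averaged per cell in HepG2 with Hoechst nuclei.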 The note with it: high-content imaging, actives raise or lower the signal. The gist of the method: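 HepG2 cells exposed 24 hr to compounds at 0.39–200 uM (10 concentrations, duplicate), final DMSO 0.5% v/v. After formaldehyde fixation and Triton permeabilization, p53 was immunolabeled (sheep anti-p53, Cy5 secondary) with Hoechst 33342 nuclear counterstain, then imaged by high-content fluorescence microscopy.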

Assay [10] can be described thus: APR_HepG2_CellCycleArrest_72hr: Apredica 72-hour HepG2 Assay for Cell Cycle Arrest (AID 2282914). The note with it: high-content imaging, actives raise or lower the signal. The essentials: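 HepG2 cells were exposed to compounds at 0.39–200 uM (0.5% v/v DMSO final, duplicates) for 72 hr, fixed in 3.7% formaldehyde, permeabilized and stained with Hoechst 33342. Nuclear DNA content was quantified by high-content imaging; gain or loss of signal was fitted bidirectionally against DMSO.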

Consider 19 compounds from PubChem BioAssay (EPA / NIEHS).

By AC50 is commonly meant the concentration at which the activity in the assay is half-maximal.

Activity calls are given as the source filed them. The calls were made as follows: active = hit-call score of the fitted dose curve at least 0.9, where 1 is the maximum; inactive = score below 0.9.

On to `CN=C=S`, for which the AC50 in assay [1] is 69.2 µM (active). Moreover, the call in [2], in assay [3], in assay [4], in assay [5], in assay [6] and in assay [7] was inactive. Also, the outcome in assay [8] and in assay [9] was inactive.

Take `CC(C)=CC1C(C(=O)OCc2coc(Cc3ccccc3)c2)C1(C)C` (centres undefined): the AC50 in assay [1] was 62.5 µM (active). Also, the compound was called inactive in assay [2], in assay [3], in assay [4], in assay [5], in assay [6] and in assay [8].

With `COP(=S)(OC)SCn1nnc2ccccc2c1=O`, the compound was called inactive in assay [1], in assay [2], in assay [3], in assay [4], in assay [5] and in assay [6]. Moreover, the call in [8] and in assay [9] was inactive.

`COCC(C)N(C(=O)CCl)c1c(C)csc1C` (centres undefined): the AC50 in [1] was 109 µM (active); in assay [4] it was 115 µM (active); in assay [9], 92.6 µM (active). Moreover, the call in assay [2], in assay [3], in assay [5], in assay [6] and in assay [8] was inactive.

Take `CCOC(=O)C(C)OC(=O)c1cc(Oc2ccc(C(F)(F)F)cc2Cl)ccc1[N+](=O)[O-]` (centres undefined): the result in [1], in assay [2], in assay [3], in [4], in assay [5] and in assay [6] was inactive. Moreover, the result in [8] and in assay [9] was inactive.

Turning to `CC1(C)CCC(=Cc2ccc(Cl)cc2)C1(O)Cn1cncn1` (centres undefined), in [1], the AC50 is 117 µM (active). The outcome in [2], in assay [3], in assay [4], in [5], in [6] and in [8] was inactive. Besides, the call in assay [9] and in assay [10] was inactive.

As to `OC(c1ccc(Cl)cc1)(c1ccc(Cl)cc1)C(Cl)(Cl)Cl`, the result in [1], in assay [5], in assay [6], in [8] and in [10] was inactive. Further, the AC50 in assay [2] was 30.9 µM (active); in [3] it was 74.1 µM (active); in [4] it was 43.1 µM (active); in [9] it was 112 µM (active).

Regarding `CC(C)C1(C)N=C(c2ncccc2C(=O)O)NC1=O` (centres undefined), the outcome in [1], in [2], in assay [3], in [4], in assay [5] and in assay [6] was inactive. Also, the outcome in assay [8], in assay [9] and in assay [10] was inactive.

In the case of `CC(C)(C)C(=O)C(Oc1ccc(Cl)cc1)n1cncn1` (centres undefined), the compound was classed as inactive in assay [1], in assay [2], in assay [3], in assay [4], in assay [5] and in assay [6]. Further, the result in [8] and in assay [9] was inactive.

With `CCCC(=NOCC)C1=C(O)CC(CC(C)SCC)CC1=O` (centres undefined), the call in [1], in [2], in assay [3], in [4], in assay [5] and in assay [6] was inactive. In addition, the compound was classed as inactive in assay [8] and in assay [9].

Take `Nc1c(Cl)c(F)nc(OCC(=O)O)c1Cl`: the outcome in assay [1], in assay [2], in assay [3], in assay [4], in assay [5] and in [6] was inactive. Besides, the call in [8], in assay [9] and in [10] was inactive.

`Clc1cccc(C(Cl)(Cl)Cl)n1`: the call in [1], in [2], in assay [3], in assay [4], in [5] and in assay [6] was inactive. Also, the compound was classed as inactive in assay [8], in assay [9] and in assay [10].

For the compound `CC1(C)CON(Cc2ccccc2Cl)C1=O`, the call in [1], in assay [2], in assay [3], in assay [4], in [5] and in [6] was inactive. For the same compound, the compound was called inactive in assay [8] and in assay [9].

On to `Clc1nc(Cl)nc(Nc2ccccc2Cl)n1`, for which the result in [1], in assay [2], in assay [3], in assay [4], in assay [5] and in assay [6] was inactive. Further, the compound was classed as inactive in [8] and in [9].

As for `Cn1c(-c2ccccc2)cc(-c2ccccc2)[n+]1C`, the call in assay [1], in [2], in assay [3], in assay [4], in assay [5] and in assay [6] was inactive. Further, the outcome in assay [8], in assay [9] and in assay [10] was inactive.

Take `CN/C(=N\[N+](=O)[O-])NCc1cnc(Cl)s1`: the compound was classed as inactive in [1], in assay [2], in assay [3], in [4], in assay [5] and in assay [6]. The result in [8] and in [9] was inactive.

In the case of `Cc1cnc(C2=NC(C)(C(C)C)C(=O)N2)c(C(=O)O)c1` (centres undefined), the call in assay [1], in [2], in [3], in assay [4], in [5] and in [6] was inactive. Further, the result in [8] and in assay [9] was inactive.

Consider `CO/N=C(/C1=NOCCO1)c1ccccc1Oc1ncnc(Oc2ccccc2Cl)c1F`, for which the call in assay [1], in assay [2], in assay [3], in assay [4], in assay [5] and in assay [6] was inactive. The compound was called inactive in [8], in [9] and in assay [10].

Regarding `Cc1nc(N(C)C)nc(OC(=O)N(C)C)c1C`, the compound was classed as inactive in [1], in assay [2], in assay [3], in [4], in assay [5] and in [6]. In addition, the outcome in assay [8] and in assay [10] was inactive.
